From PubChem BioAssay
The source made the active and inactive calls. Unless noted, the rule behind the calls is not given here.

Columns and labels:
[1] = compounds binding Alexa647 anti-His antibody – biochemical, small-molecule microarray, 635 nm fluorescence, artefact control for SMM control protein annotation, primary screen (AID 1128); conditions: higher = more signal;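 note: score merges feature fluorescence with signal-to-noise for each printed compound spot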
[2] = system: Human papillomavirus type 1a E7 protein (residues 1-88); assay: HPV1a E7 small-molecule binders, primary screen, biochemical, small-molecule microarray, residues 1-88, 635 nm (AID 1129); conditions: small-molecule microarray binding, fluorescence 635 nm; higher = more signal
[3] = target: Focal adhesion kinase 1 (Homo sapiens) (UniProt Q05397); assay: PTK2 protein binding on printed compound slides – biochemical, small-molecule microarray, 635/667 nm fluorescence, BSA, DTT, primary screen (AID 1130); conditions: 635 nm fluorescence, higher = more signal;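 note: composite of spot emission at 667 nm and signal to noise over triplicate slides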
Focal adhesion kinase 1 (Homo sapiens), sequence (Q05397 whole entry, looked up): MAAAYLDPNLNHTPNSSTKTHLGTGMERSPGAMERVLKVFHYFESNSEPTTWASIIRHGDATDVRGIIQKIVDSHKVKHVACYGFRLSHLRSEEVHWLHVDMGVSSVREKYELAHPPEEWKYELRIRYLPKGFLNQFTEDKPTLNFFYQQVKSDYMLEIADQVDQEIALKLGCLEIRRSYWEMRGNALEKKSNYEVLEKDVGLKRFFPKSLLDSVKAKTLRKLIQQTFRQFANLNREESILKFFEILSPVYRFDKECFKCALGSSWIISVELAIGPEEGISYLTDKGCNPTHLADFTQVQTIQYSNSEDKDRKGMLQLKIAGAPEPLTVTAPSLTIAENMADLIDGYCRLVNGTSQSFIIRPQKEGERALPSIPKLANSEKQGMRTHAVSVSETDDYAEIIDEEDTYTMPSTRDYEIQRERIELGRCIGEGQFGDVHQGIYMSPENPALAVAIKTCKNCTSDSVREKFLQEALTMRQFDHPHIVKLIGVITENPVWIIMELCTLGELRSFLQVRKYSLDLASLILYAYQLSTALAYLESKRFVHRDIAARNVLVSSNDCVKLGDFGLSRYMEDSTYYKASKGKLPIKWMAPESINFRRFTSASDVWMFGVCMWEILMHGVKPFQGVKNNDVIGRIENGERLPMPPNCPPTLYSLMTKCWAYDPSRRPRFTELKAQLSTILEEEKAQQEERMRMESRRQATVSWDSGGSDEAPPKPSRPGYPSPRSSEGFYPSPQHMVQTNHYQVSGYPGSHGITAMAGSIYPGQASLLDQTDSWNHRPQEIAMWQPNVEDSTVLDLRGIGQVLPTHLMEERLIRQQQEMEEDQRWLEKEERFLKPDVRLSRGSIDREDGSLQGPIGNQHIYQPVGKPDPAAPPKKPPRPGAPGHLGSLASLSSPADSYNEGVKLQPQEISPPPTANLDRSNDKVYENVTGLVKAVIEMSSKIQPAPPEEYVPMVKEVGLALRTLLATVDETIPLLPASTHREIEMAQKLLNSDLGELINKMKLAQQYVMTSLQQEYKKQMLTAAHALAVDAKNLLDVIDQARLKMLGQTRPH

[4] = system: Fibrinogen (Alexa647-labelled); assay: Alexa647-fibrinogen binding to printed small molecules – biochemical, small-molecule microarray, 635/667 nm fluorescence, artefact control for SMM control-protein annotation, profiling panel (AID 1131); conditions: fibrinogen-A647 binding fluorescence, higher = more signal;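 note: z-score merges 667 nm fluorescence with per-spot signal-to-noise over triplicate slides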
[5] = target: Follistatin (Homo sapiens) (UniProt P19883); assay: FST protein binding to printed compounds – biochemical, small-molecule microarray, 635/667 nm fluorescence, primary screen (AID 1132); conditions: 635 nm fluorescence, higher = more signal
Follistatin (Homo sapiens), sequence (P19883 whole entry, looked up): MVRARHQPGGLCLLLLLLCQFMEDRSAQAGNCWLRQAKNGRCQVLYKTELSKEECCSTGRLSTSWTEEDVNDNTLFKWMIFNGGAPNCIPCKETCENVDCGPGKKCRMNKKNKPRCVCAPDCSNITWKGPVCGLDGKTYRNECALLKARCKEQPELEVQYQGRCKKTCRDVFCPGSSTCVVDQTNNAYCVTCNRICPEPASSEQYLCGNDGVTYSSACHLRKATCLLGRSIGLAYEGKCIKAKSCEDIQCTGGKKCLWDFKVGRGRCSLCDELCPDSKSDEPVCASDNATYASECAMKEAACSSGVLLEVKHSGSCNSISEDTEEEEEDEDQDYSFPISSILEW

[6] = target: Fibroblast growth factor 2 (Homo sapiens) (UniProt P09038); assay: basic fibroblast growth factor binding to printed compounds – biochemical, small-molecule microarray, 635/667 nm fluorescence, primary screen (AID 1133); conditions: FGF2, fluorescence 635/667, higher = more signal
Fibroblast growth factor 2 (Homo sapiens), sequence (P09038 whole entry, looked up): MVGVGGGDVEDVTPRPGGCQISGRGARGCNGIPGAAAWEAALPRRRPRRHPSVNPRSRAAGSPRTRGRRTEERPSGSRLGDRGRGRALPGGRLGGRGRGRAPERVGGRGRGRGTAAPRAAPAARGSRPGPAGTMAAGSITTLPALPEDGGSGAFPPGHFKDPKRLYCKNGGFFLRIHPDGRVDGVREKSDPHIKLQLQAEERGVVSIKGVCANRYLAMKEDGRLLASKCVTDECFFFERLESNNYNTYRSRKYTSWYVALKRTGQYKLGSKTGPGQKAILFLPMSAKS

[7] = JC-1 mitochondrial potential readout, lung cancer cells – cell-based, A549, JC-1 fluorescence, basal, 24 h, 100 nL, profiling panel (AID 1138); conditions: higher = more signal;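 note: A549 lung adenocarcinoma cells under basal conditions with no added stimulus; test concentration not given here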
Lefty1 = Lefty1 protein binding to printed compounds – biochemical, small-molecule microarray, 635/667 nm fluorescence, primary screen (AID 1139); conditions: fluorescence 635/667, higher = more signal
[8] = system: wheat germ agglutinin (Triticum aestivum), Alexa647-labelled; assay: Alexa647-WGA lectin binding to printed small molecules – biochemical, small-molecule microarray, 635/667 nm fluorescence, artefact control for SMM control-protein annotation, profiling panel (AID 1140); conditions: WGA-A647 binding, 635 nm fluorescence, higher = more signal;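 note: score merges 667 nm feature emission with signal to noise over triplicate slides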
[9] = target: Luciferin 4-monooxygenase (Photinus pyralis) (UniProt P08659); assay: inhibition of purified Photinus pyralis luciferase – biochemical, luminescence, purified enzyme, 2006 set, primary screen (AID 1141); conditions: purified firefly luciferase, SteadyGlo luminescence, 30 min; higher = more signal, called active from +8 up or from −8 down;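 note: cell-free assay with purified firefly luciferase at 100 ng per well in PBS; test concentration not given here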
Luciferin 4-monooxygenase (Photinus pyralis), sequence (P08659 whole entry, looked up): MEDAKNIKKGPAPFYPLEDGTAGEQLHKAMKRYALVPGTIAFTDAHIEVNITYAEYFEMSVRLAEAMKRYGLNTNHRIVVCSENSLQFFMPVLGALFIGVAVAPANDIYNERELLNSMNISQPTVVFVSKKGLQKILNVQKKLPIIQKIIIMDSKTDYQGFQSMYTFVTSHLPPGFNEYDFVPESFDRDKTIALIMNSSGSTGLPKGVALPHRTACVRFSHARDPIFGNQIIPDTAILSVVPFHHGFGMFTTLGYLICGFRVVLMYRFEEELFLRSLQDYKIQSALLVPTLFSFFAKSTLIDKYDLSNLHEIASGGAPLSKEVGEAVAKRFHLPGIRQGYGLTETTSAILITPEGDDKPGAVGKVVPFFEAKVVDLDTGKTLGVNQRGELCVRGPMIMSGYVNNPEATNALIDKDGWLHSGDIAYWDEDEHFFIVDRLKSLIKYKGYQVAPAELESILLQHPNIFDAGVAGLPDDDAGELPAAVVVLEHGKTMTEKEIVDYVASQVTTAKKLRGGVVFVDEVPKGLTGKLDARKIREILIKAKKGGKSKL

[10] = system: Wnt5a (protein binding on small-molecule microarray); assay: small molecules binding Wnt5a protein – biophysical, small-molecule microarray, 635/667 nm fluorescence, primary screen (AID 1142); conditions: 635 nm fluorescence, higher = more signal;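 note: fluorescence read at 667 nm with signal to noise per printed feature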
[11] = ATP-based viability of Huh7 replicon cells – cell-based, CellTiter-Glo luminescence, basal, 48 h, cytotoxicity control for HCV replication inhibitor project, primary screen (AID 1143); conditions: higher = more signal, called active from +8 up or from −8 down;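 note: Huh7 hepatoma cells carrying a hepatitis C replication reporter with no stimulus; test concentration not given here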
[12] = Pseudomonas biofilm growth suppression – PAO1 strain, BacTiter-Glo luminescence, LB-PBS, primary screen (AID 1144); conditions: P. aeruginosa PAO1 biofilm, 12 h, higher = more signal
[13] = basal CRE-LacZ reporter activity in PC12 – cell-based, unstimulated, primary screen (AID 1145); conditions: no forskolin, luminescence, 4.5 h, higher = more signal, called active from +8 up or from −8 down
[14] = forskolin-driven CRE-LacZ activity in PC12 – cell-based, CRE-LacZ reporter, forskolin-stimulated, primary screen (AID 1146); conditions: luminescence, 4.5 h, higher = more signal, called active from +8 up or from −8 down;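 note: PC12 cells with 6xCRE LacZ reporter stimulated by forskolin 10 µM; beta-galactosidase reporter signal reflecting CREB driven transcription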
[15] = target: Streptavidin (Streptomyces avidinii) (UniProt P22629); assay: compounds binding control protein streptavidin – biophysical, small-molecule microarray, 635/667 nm fluorescence, artefact control for SMM compound annotation, primary screen (AID 1147); conditions: higher = more signal;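 note: signal reflects streptavidin binding to arrayed compounds as a control protein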
Streptavidin (Streptomyces avidinii), sequence (P22629 whole entry, looked up): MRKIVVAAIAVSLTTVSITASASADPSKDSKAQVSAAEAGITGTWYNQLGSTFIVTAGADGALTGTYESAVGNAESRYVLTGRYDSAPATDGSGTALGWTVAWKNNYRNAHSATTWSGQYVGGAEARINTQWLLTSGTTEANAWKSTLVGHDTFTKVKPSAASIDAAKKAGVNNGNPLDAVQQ

[16] = probe aInhba binding on compound microarray – biochemical, small-molecule microarray, 635/667 nm fluorescence, primary screen (AID 1148); conditions: higher = more signal;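 note: score merges 667nm spot fluorescence with signal-to-noise for antibody binding to printed compounds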
Torsin-1A (Homo sapiens) [17] = target: Torsin-1A (Homo sapiens) (UniProt O14656); assay: TOR1A wild-type binding on microarray – cell lysate, small-molecule microarray, lysate, 635/667 nm, primary screen (AID 1149); conditions: COS7 hTOR1A-WT lysate, 635 nm fluorescence, higher = more signal
Torsin-1A (Homo sapiens), sequence (O14656 whole entry, looked up): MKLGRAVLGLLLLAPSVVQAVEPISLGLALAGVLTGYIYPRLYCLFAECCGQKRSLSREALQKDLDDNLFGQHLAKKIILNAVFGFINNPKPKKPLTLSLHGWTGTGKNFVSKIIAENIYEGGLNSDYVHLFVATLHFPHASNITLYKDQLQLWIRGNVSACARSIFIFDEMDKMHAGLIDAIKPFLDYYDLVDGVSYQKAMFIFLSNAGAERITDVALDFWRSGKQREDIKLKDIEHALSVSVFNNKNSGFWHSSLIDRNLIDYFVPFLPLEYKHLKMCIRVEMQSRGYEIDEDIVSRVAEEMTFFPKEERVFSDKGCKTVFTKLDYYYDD

Torsin-1A (Homo sapiens) [18] = target: Torsin-1A (Homo sapiens) (UniProt O14656); assay: torsin A mutant lysate binding on microarrays – cell lysate, small-molecule microarray, COS7 lysate, 635/667 nm fluorescence, primary screen (AID 1150); conditions: COS7 hTOR1A mutant lysate, 635 nm fluorescence, higher = more signal;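 note: score pools 667 nm emission and signal to noise measuring lysate protein binding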
[19] = system: Sonic hedgehog protein (Shh); assay: Sonic hedgehog microarray binding compounds – biochemical, small-molecule microarray, 635/667 nm fluorescence, primary screen (AID 1151); conditions: 635 nm fluorescence, higher = more signal;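 note: Shh protein binding to compounds spotted on small-molecule microarray slides; score combines spot fluorescence intensity with signal-to-noise across triplicate slides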

| SMILES | composite z-score [1] | composite z-score [2] | composite z-score [3] | composite z-score [4] | composite z-score [5] | composite z-score [6] | z-score [7] | composite z-score (Lefty1) | composite z-score [8] | z-score [9] | composite z-score [10] | z-score [11] | z-score [12] | z-score [13] | z-score [14] | composite z-score [15] | composite z-score [16] | composite z-score (Torsin-1A (Homo sapiens) [17]) | composite z-score (Torsin-1A (Homo sapiens) [18]) | composite z-score [19] |
| --- | --- | --- | --- | --- | --- | --- | --- | --- | --- | --- | --- | --- | --- | --- | --- | --- | --- | --- | --- | --- |
| COCC(=C=CC[C@@H](O)c1ccccc1OCCO)C[C@@H](O)COCc1ccccc1 | 0.477 | 1.01 | -0.134 | 0.357 | 0.403 | 0.456 | 1.8 | 0.317 | 1.05 | -2.4 (inactive) | 0.561 | -1.43 (inactive) | -0.137 (inactive) | 8.9 (active) | -1.46 (inactive) | -0.236 | 0.799 | 1.26 | 0.717 | 0.709 |
| COCCOC(=O)N1C(=O)[C@@]2(c3cc(C#CC4(O)CCCCCC4)ccc31)[C@H](C(=O)N1CCN(c3ncccn3)CC1)[C@H]1C(=O)O[C@H](c3ccccc3)[C@H](c3ccccc3)N1[C@@H]2c1ccc(O)cc1 | 1.47 | 1.19 | 0.206 | 0.676 | 0.91 | 0.35 | -0.328 | 0.354 | 1.04 | -1.46 (inactive) | 0.521 | -1.45 (inactive) | 0.148 (inactive) | -0.375 (inactive) | 0.505 (inactive) | -0.0314 | 0.0982 | 0.553 | 0.432 | 0.481 |
| CC(C)CNC(=O)[C@@]1(C)c2ccccc2C(=O)N(Cc2ccccc2)[C@H]1c1ccc(CO)cc1 | -0.97 | -0.955 | -0.846 | -1.84 | -0.976 | -1.27 | -0.504 | -2.25 | -1.4 | 0.182 (inactive) | -0.368 | 0.0572 (inactive) | 0.789 (inactive) | 0.531 (inactive) | 0.172 (inactive) | -1.18 | -0.331 | -1.5 | -0.742 | -1.02 |
| COC(=O)C(CC#Cc1ccc2c(c1)[C@]1(C(=O)N2)[C@H](C(=O)N2CCc3cc(OC)c(OC)cc3C2)[C@H]2C(=O)O[C@H](c3ccccc3)[C@H](c3ccccc3)N2[C@@H]1c1ccc(OCCO)cc1)C(=O)OC | 1.47 | 1.19 | 0.344 | 0.99 | 1.01 | 1.71 | -1.29 | 0.928 | 1.23 | -1.9 (inactive) | 0.5 | -0.201 (inactive) | -0.895 (inactive) | 0.865 (inactive) | -0.474 (inactive) | 1.28 | 0.246 | 1.28 | 0.251 | 1.64 |
| Cc1cc(C)c(C(O)C2C=CC3C(=O)N(c4ccccc4)C(=O)C3N2Nc2ccccc2)c(C)c1 (stereo not given) | 2.11 | 1.22 | 0.638 | 1.03 | 0.784 | 0.0968 | 0.384 | 0.366 | 1.43 | -0.584 (inactive) | 0.345 | 0.326 (inactive) | -1.38 (inactive) | -0.329 (inactive) | 0.501 (inactive) | 1.55 | 0.117 | 0.133 | 0.329 | 0.234 |
| CCCNC(=O)[C@@]1(Sc2ccc(C)cc2)CC(=O)N(Cc2ccccc2)[C@@H]1c1ccc(CO)cc1I | 0.381 | 0.561 | 0.0147 | -0.122 | 1.38 | 1.16 | 0.651 | 0.427 | 0.996 | 0.0043 (inactive) | 0.308 | -1.81 (inactive) | 0.029 (inactive) | 0.0655 (inactive) | 1.08 (inactive) | 0.203 | -0.0221 | 0.123 | 0.485 | 1.96 |
